About 8,800 targets were measured; listed, in parts, are those with a hit and a random draw of the rest. About 0.5% of all pairs of compound and target were hits.
compound: O=C(O)c1ccc2c(c1)nc(Nc1cccc(Cl)c1)c1ccncc12 [silmitasertib]; test: log2 fold change, soluble protein after heating vs DMSO (PISA); higher = thermal stabilisation; K562 lysate, 10 uM; active = over 0.2 and 3.5 SD of the protein, either way, in both replicates (recomputed)
How it was run: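 Soluble protein was defined as the supernatant remaining after 21,000xg for 90 min, following pooling of heated aliquots and adjustment to 0.5% NP-40 at 4°C. Before that, crude K562 extract at 1 mg/mL protein in PBS pH 7.4 with 1 mM MgCl2 was treated with 10 μM compound for 30 min and heated for 3 min across 48°C-58°C. Quantification used TMTpro 16plex LC-MS/MS with channel sums equalised, and values are log-two fold changes in thermal stability relative to solvent controls from duplicates.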

UniProt Q14542, sequence (Q14542 whole entry, looked up): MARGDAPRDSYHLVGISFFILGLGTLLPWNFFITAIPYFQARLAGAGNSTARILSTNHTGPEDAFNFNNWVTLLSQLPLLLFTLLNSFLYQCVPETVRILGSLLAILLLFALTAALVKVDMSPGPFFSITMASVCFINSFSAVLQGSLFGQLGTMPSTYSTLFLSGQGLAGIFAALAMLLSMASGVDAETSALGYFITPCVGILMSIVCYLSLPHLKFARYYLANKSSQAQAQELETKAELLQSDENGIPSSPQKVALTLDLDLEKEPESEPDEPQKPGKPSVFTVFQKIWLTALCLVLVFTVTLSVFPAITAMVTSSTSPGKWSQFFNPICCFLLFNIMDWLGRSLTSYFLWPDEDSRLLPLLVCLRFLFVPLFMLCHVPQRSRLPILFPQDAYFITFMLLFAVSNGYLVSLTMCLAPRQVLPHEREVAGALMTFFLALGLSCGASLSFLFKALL
UniProt P19623, sequence (P19623 whole entry, looked up): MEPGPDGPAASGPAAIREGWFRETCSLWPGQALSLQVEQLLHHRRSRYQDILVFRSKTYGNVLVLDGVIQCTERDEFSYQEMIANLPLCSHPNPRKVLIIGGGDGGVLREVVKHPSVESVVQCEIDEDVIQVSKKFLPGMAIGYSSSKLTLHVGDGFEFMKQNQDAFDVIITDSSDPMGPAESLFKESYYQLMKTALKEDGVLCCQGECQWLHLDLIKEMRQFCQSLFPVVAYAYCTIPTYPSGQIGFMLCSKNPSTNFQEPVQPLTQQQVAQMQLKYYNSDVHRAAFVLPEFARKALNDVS
UniProt Q8NDV3, sequence (Q8NDV3 whole entry, looked up): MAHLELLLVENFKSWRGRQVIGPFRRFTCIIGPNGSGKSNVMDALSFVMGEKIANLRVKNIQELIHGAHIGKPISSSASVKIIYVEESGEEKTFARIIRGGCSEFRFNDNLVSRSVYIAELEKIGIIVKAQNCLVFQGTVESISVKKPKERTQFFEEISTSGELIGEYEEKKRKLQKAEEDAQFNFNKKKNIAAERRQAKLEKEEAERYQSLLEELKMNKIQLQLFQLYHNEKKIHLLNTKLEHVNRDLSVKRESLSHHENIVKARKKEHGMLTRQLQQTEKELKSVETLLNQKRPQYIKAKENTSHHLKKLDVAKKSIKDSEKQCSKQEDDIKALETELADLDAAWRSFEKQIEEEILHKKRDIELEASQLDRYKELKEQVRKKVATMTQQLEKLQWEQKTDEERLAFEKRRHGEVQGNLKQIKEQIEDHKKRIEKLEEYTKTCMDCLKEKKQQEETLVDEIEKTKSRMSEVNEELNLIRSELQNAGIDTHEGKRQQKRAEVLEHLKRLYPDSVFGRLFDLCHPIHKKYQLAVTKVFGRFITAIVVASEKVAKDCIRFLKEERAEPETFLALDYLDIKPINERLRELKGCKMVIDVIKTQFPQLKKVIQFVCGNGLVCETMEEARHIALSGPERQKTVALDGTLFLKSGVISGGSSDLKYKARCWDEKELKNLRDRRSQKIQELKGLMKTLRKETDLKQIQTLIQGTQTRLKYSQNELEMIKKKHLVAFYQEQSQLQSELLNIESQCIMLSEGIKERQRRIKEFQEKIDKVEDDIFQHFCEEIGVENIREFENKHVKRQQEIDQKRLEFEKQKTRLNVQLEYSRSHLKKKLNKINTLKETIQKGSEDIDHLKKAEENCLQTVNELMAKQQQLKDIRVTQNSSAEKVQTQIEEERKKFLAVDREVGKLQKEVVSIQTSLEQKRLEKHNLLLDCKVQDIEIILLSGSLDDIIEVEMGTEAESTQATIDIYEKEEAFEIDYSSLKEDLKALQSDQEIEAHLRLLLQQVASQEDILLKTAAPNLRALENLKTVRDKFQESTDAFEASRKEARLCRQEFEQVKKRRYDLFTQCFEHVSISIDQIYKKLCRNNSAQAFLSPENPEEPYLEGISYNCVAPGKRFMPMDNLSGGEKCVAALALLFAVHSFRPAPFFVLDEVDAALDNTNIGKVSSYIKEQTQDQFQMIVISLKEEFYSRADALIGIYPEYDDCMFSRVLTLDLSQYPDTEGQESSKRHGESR
UniProt Q86US8, sequence (Q86US8 whole entry, looked up): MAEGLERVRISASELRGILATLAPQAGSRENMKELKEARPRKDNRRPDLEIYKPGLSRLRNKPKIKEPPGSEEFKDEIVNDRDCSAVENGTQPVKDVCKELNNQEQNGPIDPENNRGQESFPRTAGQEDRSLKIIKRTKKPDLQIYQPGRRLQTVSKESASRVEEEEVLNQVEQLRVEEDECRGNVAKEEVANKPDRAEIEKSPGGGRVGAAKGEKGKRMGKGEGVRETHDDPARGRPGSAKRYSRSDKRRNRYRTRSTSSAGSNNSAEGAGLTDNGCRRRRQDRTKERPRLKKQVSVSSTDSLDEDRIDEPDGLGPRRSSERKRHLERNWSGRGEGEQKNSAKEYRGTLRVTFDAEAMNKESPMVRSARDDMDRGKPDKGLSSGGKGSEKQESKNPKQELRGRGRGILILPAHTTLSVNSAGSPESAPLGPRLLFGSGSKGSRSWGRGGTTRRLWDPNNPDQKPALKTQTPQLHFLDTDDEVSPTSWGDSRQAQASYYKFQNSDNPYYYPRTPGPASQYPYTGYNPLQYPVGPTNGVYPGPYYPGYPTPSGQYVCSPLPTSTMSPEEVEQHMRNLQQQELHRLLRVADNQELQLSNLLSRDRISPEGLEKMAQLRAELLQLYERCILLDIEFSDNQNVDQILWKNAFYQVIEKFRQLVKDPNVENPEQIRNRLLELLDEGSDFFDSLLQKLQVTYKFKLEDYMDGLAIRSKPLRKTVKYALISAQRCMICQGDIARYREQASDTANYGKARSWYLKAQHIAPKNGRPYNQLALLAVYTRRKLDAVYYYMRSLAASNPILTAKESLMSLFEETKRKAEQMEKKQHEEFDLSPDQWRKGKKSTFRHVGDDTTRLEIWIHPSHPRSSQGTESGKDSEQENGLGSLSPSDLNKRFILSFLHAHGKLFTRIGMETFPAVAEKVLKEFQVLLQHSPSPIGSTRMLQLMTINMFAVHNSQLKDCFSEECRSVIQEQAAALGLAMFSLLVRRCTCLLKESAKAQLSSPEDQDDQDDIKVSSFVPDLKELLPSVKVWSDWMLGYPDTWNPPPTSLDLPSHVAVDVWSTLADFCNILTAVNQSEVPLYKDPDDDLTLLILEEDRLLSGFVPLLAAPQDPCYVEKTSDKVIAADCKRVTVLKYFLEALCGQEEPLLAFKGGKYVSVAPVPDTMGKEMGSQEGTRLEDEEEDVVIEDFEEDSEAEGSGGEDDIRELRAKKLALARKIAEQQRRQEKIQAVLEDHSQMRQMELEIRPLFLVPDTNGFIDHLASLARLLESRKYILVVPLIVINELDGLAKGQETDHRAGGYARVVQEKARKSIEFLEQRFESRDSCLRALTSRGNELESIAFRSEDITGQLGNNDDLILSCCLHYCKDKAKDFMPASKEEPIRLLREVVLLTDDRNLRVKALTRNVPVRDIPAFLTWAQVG
UniProt P08047, sequence (P08047 whole entry, looked up): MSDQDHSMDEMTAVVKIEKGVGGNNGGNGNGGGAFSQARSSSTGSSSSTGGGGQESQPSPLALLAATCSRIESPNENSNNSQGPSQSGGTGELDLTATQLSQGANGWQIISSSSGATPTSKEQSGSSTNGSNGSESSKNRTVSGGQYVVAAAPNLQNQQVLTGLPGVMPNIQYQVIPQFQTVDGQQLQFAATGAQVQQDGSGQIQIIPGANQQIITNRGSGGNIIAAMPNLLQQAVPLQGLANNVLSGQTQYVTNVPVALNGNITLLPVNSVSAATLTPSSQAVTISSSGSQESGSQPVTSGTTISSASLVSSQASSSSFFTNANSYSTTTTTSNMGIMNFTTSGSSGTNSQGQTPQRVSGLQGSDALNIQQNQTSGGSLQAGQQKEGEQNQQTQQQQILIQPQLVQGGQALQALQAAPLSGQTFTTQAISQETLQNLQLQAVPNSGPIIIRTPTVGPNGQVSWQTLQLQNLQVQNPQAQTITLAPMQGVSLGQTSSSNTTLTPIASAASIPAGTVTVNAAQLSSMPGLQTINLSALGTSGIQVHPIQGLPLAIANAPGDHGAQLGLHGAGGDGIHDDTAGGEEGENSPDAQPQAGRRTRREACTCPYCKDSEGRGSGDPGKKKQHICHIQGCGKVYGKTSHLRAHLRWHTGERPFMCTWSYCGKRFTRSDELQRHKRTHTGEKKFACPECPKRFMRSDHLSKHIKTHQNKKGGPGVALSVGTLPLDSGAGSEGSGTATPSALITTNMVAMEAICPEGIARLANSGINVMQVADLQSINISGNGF
UniProt Q8NEM2, sequence (Q8NEM2 whole entry, looked up): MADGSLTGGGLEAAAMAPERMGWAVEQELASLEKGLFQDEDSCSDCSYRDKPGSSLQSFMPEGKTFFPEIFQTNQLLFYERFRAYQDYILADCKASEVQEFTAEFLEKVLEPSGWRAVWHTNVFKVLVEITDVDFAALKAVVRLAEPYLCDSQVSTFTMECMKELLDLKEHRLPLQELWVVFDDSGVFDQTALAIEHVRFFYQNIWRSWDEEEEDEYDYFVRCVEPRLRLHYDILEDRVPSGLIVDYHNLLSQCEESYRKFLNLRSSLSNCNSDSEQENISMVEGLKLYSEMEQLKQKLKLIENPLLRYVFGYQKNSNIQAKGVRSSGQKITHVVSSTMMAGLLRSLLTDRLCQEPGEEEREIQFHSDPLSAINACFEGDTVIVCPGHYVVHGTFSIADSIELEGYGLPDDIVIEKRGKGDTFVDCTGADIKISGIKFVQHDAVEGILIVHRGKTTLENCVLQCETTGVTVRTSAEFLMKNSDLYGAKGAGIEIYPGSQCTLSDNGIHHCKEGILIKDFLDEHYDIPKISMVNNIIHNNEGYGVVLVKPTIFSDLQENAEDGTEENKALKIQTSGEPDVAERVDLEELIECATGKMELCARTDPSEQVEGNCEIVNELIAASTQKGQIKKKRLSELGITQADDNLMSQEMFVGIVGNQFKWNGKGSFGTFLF
UniProt Q9UJC5, sequence (Q9UJC5 whole entry, looked up): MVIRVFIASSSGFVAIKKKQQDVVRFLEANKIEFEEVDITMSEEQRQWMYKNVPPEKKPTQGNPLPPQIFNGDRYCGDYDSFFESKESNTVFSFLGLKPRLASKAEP

log2 fold change, inactive:
SPNS1 (UniProt Q9H2V7) 0.033
SRM (UniProt P19623) 0.008
STOML2 (UniProt Q9UJZ1) -0.021
SFN (UniProt P31947) -0.032
SMC1B isoform 3 (UniProt Q8NDV3) -0.011
STK24 (UniProt B4DR80) -0.014
STAU1 (UniProt O95793) 0.017
SPATS2 (UniProt Q86XZ4) 0.002
SMC4 (UniProt Q9NTJ3) 0.011
STK38 (UniProt Q15208) 0.16
SMG6 (UniProt Q86US8) 0.015
SMARCA4 (UniProt P51532) 0.021
SSBP3 (UniProt Q9BWW4) -0.005
STAT2 (UniProt P52630) 0.063
STUB1 (UniProt Q9UNE7) 0.015
SHKBP1 (UniProt Q8TBC3) -0.06
SSB (UniProt P05455) 0.01
SMG7 (UniProt Q92540) 0.027
SMG1 (UniProt Q96Q15) 0.011
SRRT (UniProt Q9BXP5) 0.044
SHC1 isoform 6 (UniProt P29353) -0.017
SH3BGRL2 (UniProt Q9UJC5) -0.011
SP1 (UniProt P08047) -0.045
SHCBP1 (UniProt Q8NEM2) 0.04
SH3BP5L (UniProt Q7L8J4) -0.068
SYNRG (UniProt Q9UMZ2) -0.01
STK26 (UniProt Q9P289) 0.035
SMC2 (UniProt O95347) 0.016
SLC11A2 isoform 3 (UniProt P49281) -0.047
SYF2 (UniProt O95926) -0.059
SMC6 (UniProt Q96SB8) -0.022
SLC29A2 (UniProt Q14542) 0.117
SNAP23 (UniProt O00161) -0.067

Source: the supplement of paper PMC10849652
